# Inconclusive results are not listed. Active and inactive are the calls of the source. Calls come from the whole dose curve.
# Biological target: Muscarinic acetylcholine receptor M1 (Homo sapiens) (UniProt P11229)
# Assay: Cholinergic receptor muscarinic 1 (CHRM1) small molecule antagonists, cell-based qHTS assay (AID 1963588); note: nearly all actives have a fitted effect of over 40% in size
# Details: CHRM1-CHO antagonist mode, calcium flux fluorescence; series mostly up to 61.5 µM; activity, negative = inhibition: at the top concentration
# In short: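 CHRM1-CHO calcium-flux assay, antagonist mode. Cells were seeded 18 h, dye-loaded 1 h at 37 C and given compound for 5 min at RT, then acetylcholine was added at 50nM. FDSS fluorescence was read 3 min; 15 concentrations, three runs.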
# % is set by controls: 0 for no effect and ±100 for the full control effect.
# Sequence of Muscarinic acetylcholine receptor M1 (Homo sapiens) (P11229 whole entry, looked up): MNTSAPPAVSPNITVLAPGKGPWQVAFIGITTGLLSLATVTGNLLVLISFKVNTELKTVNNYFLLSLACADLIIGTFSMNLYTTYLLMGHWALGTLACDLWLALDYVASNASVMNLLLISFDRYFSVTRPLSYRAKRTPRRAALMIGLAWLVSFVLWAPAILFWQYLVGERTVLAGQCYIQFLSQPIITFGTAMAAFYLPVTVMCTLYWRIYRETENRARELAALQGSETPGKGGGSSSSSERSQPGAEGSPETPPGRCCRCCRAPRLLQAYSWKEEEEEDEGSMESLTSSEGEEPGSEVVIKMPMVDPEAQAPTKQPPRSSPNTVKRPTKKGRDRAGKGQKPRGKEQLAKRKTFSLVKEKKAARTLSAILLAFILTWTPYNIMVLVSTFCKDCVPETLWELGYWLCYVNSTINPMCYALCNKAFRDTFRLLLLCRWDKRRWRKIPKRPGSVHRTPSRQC
row,Structure (SMILES),"activity, negative = inhibition"
1,COc1ccc(C(=O)c2ccc(OC)cc2O)c(O)c1,-42.4% (inactive)
2,CC(C)c1ccc(C(=O)N=C(N)N)cc1S(C)(=O)=O,-22.3% [at 28.3 µM] (inactive)
3,CCCCCCCCCCCCCCCCCCOS(=O)(=O)O,2.8% (inactive)
4,C[Si](C)(CCCN)O[Si](C)(C)CCCN,-13.3% (inactive)
5,CCCCCCCCCCCCOC(=O)c1ccc(O)cc1,-7.54% (inactive)
6,CCC(C=O)CC,-6.96% (inactive)
7,Cc1ccc2c(Cl)cc(Cl)c(O)c2n1,5.85% [at 28.3 µM] (inactive)
8,COc1ccc(CN(CCN(C)C)c2ncccn2)cc1,2.12% [at 28.3 µM] (inactive)
9,CCN1CCCC1CN (stereo unspecified),5.58% [at 28.3 µM] (inactive)
10,C/C(=N/NC(=O)c1ccncc1)C(=O)O,-3.98% [at 28.3 µM] (inactive)
11,O=C1Nc2cc(Cl)ccc2Oc2ccccc21,1.18% [at 28.3 µM] (inactive)
12,CC(C)(O)c1ccc(CNC(=O)c2cccnc2Oc2ccc(F)cc2)cc1,-39.8% (inactive)
13,COc1ccc2c(c1)C(=O)N(CCc1ccc(S(=O)(=O)NC(=O)NC3CCCCC3)cc1)C(=O)C2(C)C,10.1% [at 28.3 µM] (inactive)
14,CCCCCCCCN(C)CCCCCCCC,-5.63% (inactive)
15,CC(C)(C)C(=O)O,30.1% (inactive)
16,OCCCCC(O)CO (stereo unspecified),2.6% (inactive)
17,Cc1ccc(-n2[nH]c(C)c(N=Nc3cccc(-c4cccc(C(=O)O)c4)c3O)c2=O)cc1C,9.97% [at 28.3 µM] (inactive)
18,C=Cc1ccccc1C=C,-5.48% [at 160 µM] (inactive)
19,COc1ccc(/C=C/S(=O)(=O)NC(=O)c2ccc(C)cc2Cl)cc1,-3.67% (inactive)
20,O=C=NCc1cccc(CN=C=O)c1,-10.9% [at 12.6 µM] (inactive)
21,Cc1cc(S(=O)(=O)O)c(N)cc1Cl,6.69% (inactive)
22,Nc1ccc(S(=O)(=O)Nc2ccccc2)cc1,0.952% [at 28.3 µM] (inactive)
23,O=Cc1ccc(F)c(Br)c1,-9.3% (inactive)
24,Cc1nc2ccccc2n1Cc1ccc(Cl)cc1,-21.8% [at 28.3 µM] (inactive)
25,CCC(CO)(CO)COCC(CC)(CO)CO,-9.26% (inactive)
26,C[N+]1(CC2COC(c3ccccc3)(C3CCCCC3)O2)CCCCC1 (stereo unspecified),5.86% [at 28.3 µM] (inactive)
27,Nc1ccccc1O,11.1% (inactive)
28,C=CC(=O)OCCOCCOC(=O)C=C,-5.45% (inactive)
29,OCC(CO)(CO)COCC(CO)(CO)CO,9.01% (inactive)

# Biological target: Muscarinic acetylcholine receptor M1 (Homo sapiens) (UniProt P11229)
# Assay: Cholinergic receptor muscarinic 1 (CHRM1) small molecule agonists, cell-based qHTS assay (AID 1963589); note: nearly all actives have a fitted effect of over 35% in size
# Details: CHRM1-CHO cells, agonist mode, calcium flux fluorescence; series mostly up to 76.8 µM; activation: at the top concentration
# In short: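 Each compound was tested at 15 concentrations across three independent runs on dye-loaded CHO cells stably expressing human CHRM1, reading intracellular calcium fluorescence kinetically at 1 sec intervals.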
row,Structure (SMILES),activation
1,CC(C)c1ccc(C(=O)N=C(N)N)cc1S(C)(=O)=O,-0.637% [at 35.3 µM] (inactive)
2,CCC(C(=O)OCCN(CC)CC)c1ccccc1 (stereo unspecified),0.774% [at 35.3 µM] (inactive)
3,COC(=O)c1cccc(Cl)c1,-0.0221% (inactive)
4,Cc1cccc(C(C)(C)C)c1O,-1.12% (inactive)
5,CCCCCCCCCCCCCCCCCCOS(=O)(=O)O,-0.269% (inactive)
6,O=C1N(c2ccccc2)c2ccccc2C1(Cc1ccncc1)Cc1ccncc1,-0.37% [at 35.3 µM] (inactive)
7,Cc1ccc2c(Cl)cc(Cl)c(O)c2n1,0.0013% [at 35.3 µM] (inactive)
8,COc1ccc(CN(CCN(C)C)c2ncccn2)cc1,-0.213% [at 35.3 µM] (inactive)
9,C/C(=N/NC(=O)c1ccncc1)C(=O)O,0.119% [at 35.3 µM] (inactive)
10,O=C1Nc2cc(Cl)ccc2Oc2ccccc21,4.56% [at 35.3 µM] (inactive)
11,CCC(=O)c1c(O)cc(O)cc1O,-0.276% [at 35.3 µM] (inactive)
12,CC(C)(O)c1ccc(CNC(=O)c2cccnc2Oc2ccc(F)cc2)cc1,-0.849% (inactive)
13,COc1ccc2c(c1)C(=O)N(CCc1ccc(S(=O)(=O)NC(=O)NC3CCCCC3)cc1)C(=O)C2(C)C,0.307% [at 35.3 µM] (inactive)
14,CCCCCCCCN(C)CCCCCCCC,-0.021% (inactive)
15,CC(C)(C)C(=O)O,-0.672% (inactive)
16,OCCCCC(O)CO (stereo unspecified),0.4% (inactive)
17,CN(C)CC/C=C1/c2ccccc2COc2ccc(CC(=O)O)cc21,-0.44% [at 35.3 µM] (inactive)
18,C=Cc1ccccc1C=C,-0.263% [at 200 µM] (inactive)
19,COc1ccc(/C=C/S(=O)(=O)NC(=O)c2ccc(C)cc2Cl)cc1,1% (inactive)
20,Nc1ccc(S(=O)(=O)Nc2ccccc2)cc1,-0.14% [at 35.3 µM] (inactive)
21,O=Cc1ccc(F)c(Br)c1,2.32% (inactive)
22,Cc1nc2ccccc2n1Cc1ccc(Cl)cc1,1.01% [at 35.3 µM] (inactive)
23,CCC(CO)(CO)COCC(CC)(CO)CO,-0.171% (inactive)
24,C[N+]1(CC2COC(c3ccccc3)(C3CCCCC3)O2)CCCCC1 (stereo unspecified),-0.0421% [at 35.3 µM] (inactive)
25,Nc1ccccc1O,-0.467% (inactive)
26,C=CC(=O)OCCOCCOC(=O)C=C,0.439% (inactive)
27,OCC(CO)(CO)COCC(CO)(CO)CO,-0.003% (inactive)
